# Compounds with a hit are over-represented: about 2.4% of the library has one in this group of screens.
# CHO-K1 Ca antag = counter-screen for M1 antagonists: effect in parental CHO-K1 cells; 360,000 tested, 0.6% active; ATP-induced calcium, Fluo-8 fluorescence; AID 602250; inhibition, % at 3 µM;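 active means inhibition above a per-plate cutoff, the plate's mean sample inhibition plus 3 SD, cut at about 24% in these data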;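 further: 0% = DMSO plus EC80 ATP and 100% = DMSO alone without ATP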
# CHRM1 antagonist = human CHRM1 antagonism | CHO-K1 hM1, Fluo-8 calcium fluorescence, ACh EC80 antagonist | inhibition, % at 3 µM | 360,000 tested, 1.3% active;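 active means percent inhibition above its own plate's cutoff, namely the mean of that plate's compound wells plus 3 SD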;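 further: peak over basal fluorescence ratio during 140 s after agonist addition; 0% = ACh EC80 plus DMSO and 100% = DMSO alone without agonist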
# Target sequence (P11229 whole entry, looked up): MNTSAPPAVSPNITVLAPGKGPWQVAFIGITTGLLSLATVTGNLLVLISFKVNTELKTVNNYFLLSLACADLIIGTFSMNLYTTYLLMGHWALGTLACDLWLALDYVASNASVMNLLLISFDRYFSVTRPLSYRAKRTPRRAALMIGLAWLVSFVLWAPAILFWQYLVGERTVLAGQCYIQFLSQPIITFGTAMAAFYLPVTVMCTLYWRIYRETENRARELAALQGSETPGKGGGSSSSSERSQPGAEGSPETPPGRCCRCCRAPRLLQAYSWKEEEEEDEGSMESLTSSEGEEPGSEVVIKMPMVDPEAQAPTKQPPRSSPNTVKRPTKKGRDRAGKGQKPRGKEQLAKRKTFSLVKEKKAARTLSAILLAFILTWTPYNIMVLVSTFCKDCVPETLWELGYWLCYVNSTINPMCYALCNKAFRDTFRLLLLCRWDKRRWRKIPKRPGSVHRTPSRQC
# CHRM1 agonist = human M1 muscarinic receptor agonism. CHO-K1 hM1, Fluo-8 calcium fluorescence, agonist mode; 0% DMSO, 100% acetylcholine EC100. activation, % at 3 µM. 360,000 tested, 0.33% active. AID 588814;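 active means activation above the run's mean compound activation plus 3 SD, cut at about 16% in these data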;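 further: peak over basal fluorescence ratio within a 140 s kinetic read after compound addition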
# M1 PAM = potentiates human M1 receptor response to acetylcholine. P11229. CHO-K1 hM1, Fluo-8 calcium fluorescence, ACh EC20; 0% = ACh EC20, 100% = maximal ACh. activation, % at 3 µM. 360,000 tested, 0.088% active. AID 588819; in the data active means activation above about 19%, passing the limit was not always enough
# CHO-K1 Ca ag = nonselective activator or artifact in parental CHO-K1 cells | activation, % at 3 µM | AID 602248 | Fluo-8 calcium fluorescence; scaled to maximal ATP response, vehicle zero | 360,000 tested, 0.48% active; in the data active means activation above about 15%;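 further: untransfected CHO-K1 host cells lacking M1 receptor as counterscreen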
# CHO-K1 Ca PAM = M1 PAM counterscreen hit in parental CHO-K1 cells; AID 602247; ATP EC20, Fluo-8 calcium fluorescence; 0% at ATP EC20, 100% at ATP max; activation, % at 3 µM; 360,000 tested, 0.02% active;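 active means activation above the run cutoff, the mean activation of all test compounds plus 3 SD, cut at about 40% in these data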;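 further: peak over basal fluorescence ratio in a 140 s read after ATP addition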
# The depositor's hits bear a star.
SMILES,CHO-K1 Ca antag,CHRM1 antagonist,CHRM1 agonist,M1 PAM,CHO-K1 Ca ag,CHO-K1 Ca PAM
Fc1ccc(NC(=S)Nc2ccc(F)c(Cl)c2)cc1Cl,28*,24*,6,-12,10,3
CCC(C)(C)NC(=O)C(c1ccc(F)cc1)N(CCOC)C(=O)CCC(=O)Nc1nccs1 (stereo not drawn),-18,-11,-2,9,1,7
COc1cc(C(=O)OC(C)c2ccc(F)cc2)ccc1OCC(=O)N1CCOCC1 (stereo not drawn),-10,-7,-1,1,2,12
COc1ccc(COCC(O)CN2CCC(C(N)=O)CC2)cc1OC (stereo not drawn),10,-6,-5,10,19*,17
CCn1c(N2CCN(C(=S)NC)CC2)nc2ccccc21,-18,-25,-3,0,2,11
CC1Cc2cc(S(=O)(=O)N3CCC(C(=O)N4CCN(c5ccccc5F)CC4)CC3)ccc2N1C(=O)C1CC1 (stereo not drawn),29*,22,5,-7,10,-30
CCC(C)c1c(O)nc(SCC(=O)N2CCCCC2)[nH]c1=O (stereo not drawn),-6,2,0,1,1,11
COc1ccc(C(=O)NC(C)CCc2ccccc2)cc1[N+](=O)[O-] (stereo not drawn),-3,3,-6,-2,2,3
O=C(Nc1ccc(Cl)c(Cl)c1)C1CCN(C(=O)c2ccco2)CC1,-1,-7,0,2,4,-7
O=C(COc1ccc(Cl)cc1Cl)Nc1ccc(CN2CCOCC2)cc1,-5,4,-8,-10,11,8
O=C(COc1ccc(Cl)cc1Cl)NNC(=S)NC(=O)c1ccco1,-9,-1,-2,-1,0,12
Cc1cc(C)c(NC(=O)CCCn2c(=O)oc3ccccc32)c(C)c1,2,-11,-2,12,0,-3
Cc1ccc(CC(=O)Nc2cccc([N+](=O)[O-])c2)cc1,-3,-6,-7,7,18*,16
Nc1nc(Cl)cc(N2CCC(c3cc(-c4ccc(Cl)cc4)n[nH]3)CC2)n1,-1,38*,14,-18,21*,0
CCN=C1SC(C(=O)Nc2cccc(C)c2)CC(=O)N1CC (stereo not drawn),15,33*,3,-10,4,5
CCN(CC)CCN1c2ccccc2Sc2ccc3ccccc3c21,-7,95*,-9,-26,7,-5
Cc1c(C(=O)N2CCN(c3ccccc3)CC2)oc2c(Cl)cccc12,-21,-7,-1,8,0,13
CN1CCN(c2nc3c(c(=O)[nH]c(=O)n3C)n2CCSc2nc3ccccc3s2)CC1,27*,-4,18*,-7,0,-9
CC(=O)c1cccc(NC(=O)NCCc2c[nH]c3ccccc23)c1,-7,2,-1,-5,4,-6
O=C(C1CCCN(S(=O)(=O)c2cccs2)C1)N1CCc2ccccc2C1 (stereo not drawn),-13,-25,0,4,2,18
O=C(Nc1ccc(Nc2ccccc2)cc1)c1ccc(Cl)c([N+](=O)[O-])c1,11,32*,-1,-16,6,-13
Cc1ccc(-c2nc(CSCC(=O)NCCN3CCN(Cc4ccccc4)CC3)c(C)o2)cc1,15,26*,-4,-18,4,-5
CN(C)CCNC(=O)c1ccc2c(c1)NC(=O)c1ccccc1S2,-14,-10,-9,7,1,5
CCNc1nc(NC(C)C)nc(NS(=O)(=O)c2ccc(N)cc2)n1,27*,3,-2,8,0,-5
Cc1noc(C)c1C(=O)Nc1cc(S(=O)(=O)N2CCCCC2)ccc1N(C)C,-6,0,-5,0,0,-6
SMILES,CHO-K1 Ca antag,CHRM1 antagonist,CHRM1 agonist,M1 PAM,CHO-K1 Ca ag,CHO-K1 Ca PAM
COC(=O)Cc1ccc(OC2(C)CCN(Cc3ccc(-c4ccccn4)cc3)C2)cc1 (stereo not drawn),5,59*,-8,-30,1,2
COc1cccc(CCNC(=O)C2CCCN(c3ncnc4c3nc3n4CCCCC3)C2)c1OC (stereo not drawn),-6,1,-5,1,0,2
COC(=O)c1cc(C(=O)OCC(=O)c2ccc[nH]2)cc([N+](=O)[O-])c1,17,6,-5,2,0,-22
COc1ccc(NC(=O)c2ccc(Cl)c(S(=O)(=O)N3CCc4ccccc4C3)c2)cn1,2,18*,3,-10,9,21
O=C(NCC1COc2ccccc2O1)C1CCCN(S(=O)(=O)c2cccc3cccnc23)C1 (stereo not drawn),25*,-1,1,8,1,2
O=C(CCl)Nc1c2c(nn1-c1ccccc1)CSC2,3,-1,-2,7,1,15
CCN1C(=O)C(=O)N(CC(=O)Nc2cccc(C(F)(F)F)c2)C1=O,-9,-14,0,5,1,13
CN(C)CC(O)COC(c1ccc(Cl)cc1)c1ccc(Cl)cc1 (stereo not drawn),-12,41*,-6,-21,5,15
CC1CC1C(=O)N(C)CC(=O)Nc1ccccc1Br (stereo not drawn),-8,-18,-1,19,0,18
O=C(c1cccc(N2C(=O)C3C4C=CC(C4)C3C2=O)c1)N1CCN(c2ccccc2F)CC1 (stereo not drawn),1,-4,1,4,13,4
CC(C)(C)c1ccc(OCCCN2CCCC2)cc1,-3,-17,-8,5,2,17
COC(=O)c1ccc2nc(C3CCCCC3)c(Cc3ccc(C)cc3)n2c1,-17,-16,-4,-2,0,4
O=C1C2CC=CCC2C(=O)N1c1nccs1 (stereo not drawn),-4,-8,-2,3,0,-3
O=[N+]([O-])c1ccc(NC(=S)NCc2ccncc2)cc1,10,3,2,-10,8,0
CCC(c1nc2ccccc2[nH]1)N(C(=O)C1=NNC(=O)CC1)c1ccccc1 (stereo not drawn),-17,-28,-2,1,1,23
COc1ccc(NC(=O)CN2CCN(C3c4ccccc4-c4ccccc43)CC2)cc1,-27,0,-4,6,2,53*
CCN=C(NCC)SC1CC(=O)N(c2cccc(OCC)c2)C1=O (stereo not drawn),30*,44*,2,-12,7,-8
CCN(CC)CCNC(=O)c1ccc(NC(=O)COc2ccc3c(c2)CCC3)cc1,1,45*,-7,-26,0,7
CCN(CC)S(=O)(=O)c1ccc(NC(=O)C2c3ccccc3Oc3ccccc32)cc1,-3,8,20*,1,7,27

# From PubChem BioAssay
